PubChem BioAssay AID1159580 (chemical genetic matrix, 2015)
Where “and” joins values, the source holds several entries; their conditions need not be identical. Identical values can stand only once. The campaign covered roughly 5,500 compounds. About 2,000 (36%) were called active. About 18% were inconclusive and are not listed. Cut-off read from the data, not from the text of the source: active = normalized growth mostly below about 0.91 (no sharp cut-off); inconclusive = no clear call, values can overlap the other calls; inactive = mostly above about 0.92. The list shows a part of the results.

Assay: chemical genetic growth profiling, strain panel (AID 1159580);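 note: tested at 20 µM; growth read once vehicle control cultures reached saturation at 30 °C; 1 = growth at the plate median or of vehicle wells; lower values mean less growth of the strain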
Conditions: S. cerevisiae deletion strains, growth OD

Measured: normalized growth

O=C1C[C@@H](c2ccc(O)cc2)Oc2cc(O)cc(O)c21
inactive: locus YAL013W, strain DEP1, active compounds read low 1.02 | locus YAL021C, strain ccr4, active compounds read low 0.987 | locus YAL026C, strain drs2, active compounds read low 0.969 | locus YAL030W, strain snc1, active compounds read low 0.953 | locus YBL061C, strain skt5, active compounds read low 0.974 | locus YBR009C, strain hhf1, active compounds read low 0.959 | locus YBR021W, strain FUR4, active compounds read low 0.995 | locus YBR023C, strain chs3, active compounds read low 0.955 | locus YBR171W, strain sec66, active compounds read low 0.989 | locus YBR229C, strain ROT2, active compounds read low 1.02 | locus YBR231C, strain swc5, active compounds read low 0.972 | locus YBR279W, strain paf1, active compounds read low 0.97 | locus YCL011C, strain gbp2, active compounds read low 0.952 | locus YCL016C, strain dcc1, active compounds read low 0.969 | locus YCL029C, strain bik1, active compounds read low 1.03 | locus YCL061C, strain MRC1, active compounds read low 0.979 | locus YCL069W, strain vba3, active compounds read low 0.966 | locus YCR088W, strain abp1, active compounds read low 0.955 | locus YDL005C, strain med2, active compounds read low 0.978 | locus YDL035C, strain GPR1, active compounds read low 1.01 | locus YDL040C, strain nat1, active compounds read low 0.976 | locus YDL074C, strain BRE1, active compounds read low 1.01 | locus YDL101C, strain DUN1, active compounds read low 1.01 | locus YDL134C, strain PPH21, active compounds read low 1.01 | locus YDL185W, strain tfp1, active compounds read low 1.01 | locus YDL192W, strain arf1, active compounds read low 1.01 | locus YDR001C, strain nth1, active compounds read low 0.964 | locus YDR069C, strain doa4, active compounds read low 0.944 | locus YDR101C, strain arx1, active compounds read low 1.01 | locus YDR137W, strain rgp1, active compounds read low 0.955 | locus YDR150W, strain NUM1, active compounds read low 1.01 | locus YDR159W, strain sac3, active compounds read low 0.942 | locus YDR162C, strain NBP2, active compounds read low 1.01 | locus YDR195W, strain ref2 0.931 | locus YDR297W, strain sur2, active compounds read low 0.97 | locus YDR318W, strain mcm21, active compounds read low 1.01 | locus YDR334W, strain swr1, active compounds read low 0.962 | locus YDR335W, strain msn5, active compounds read low 0.979 | locus YDR388W, active compounds read low 1.01 | locus YDR392W, strain spt3, active compounds read low 0.862 | locus YDR502C, strain sam2, active compounds read low 1.01 | locus YEL003W, strain gim4, active compounds read low 0.977 | locus YEL037C, strain rad23, active compounds read low 0.968 | locus YEL061C, strain CIN8 (second series), active compounds read low 0.949 | locus YEL061C, strain CIN8, active compounds read low 1.01 | locus YER015W, strain faa2, active compounds read low 0.982 | locus YER016W, strain bim1, active compounds read low 0.971 | locus YER110C, active compounds read low 1.02 | locus YER111C, strain swi4, active compounds read low 0.958 | locus YER155C, strain BEM2 (second series), active compounds read low 0.875 | locus YER155C, strain BEM2, active compounds read low 1.01 | locus YER167W, strain BCK2, active compounds read low 1.01 | locus YFR010W, strain ubp6, active compounds read low 0.924 | locus YGL078C, strain dbp3, active compounds read low 1.02 | locus YGL086W, strain mad1, active compounds read low 1.01 | locus YGL167C, strain pmr1, active compounds read low 0.949 | locus YGL173C, strain kem1, active compounds read low 0.969 | locus YGL227W, strain vid30, active compounds read low 0.948 | locus YGL240W, strain doc1, active compounds read low 0.944 | locus YGL248W, strain PDE1, active compounds read low 1.01 | locus YGL253W, strain hxk2, active compounds read low 0.983 | locus YGR078C, strain PAC10, active compounds read low 1.01 | locus YGR135W, strain pre9, active compounds read low 1 | locus YGR229C, strain SMI1, active compounds read low 1.01 | locus YGR252W, strain gcn5, active compounds read low 0.988 | locus YHR013C, strain ard1, active compounds read low 0.933 | locus YHR027C, strain rpn1, active compounds read low 0.971 | locus YHR030C, strain SLT2, active compounds read low 1.01 and 0.975 | locus YHR079C, strain IRE1 (second series), active compounds read low 1.01 | locus YHR079C, strain IRE1, active compounds read low 0.977 | locus YHR094C, strain hxt1, active compounds read low 1 | locus YHR129C, strain ARP1, active compounds read low 1.01 | locus YHR142W, strain chs7, active compounds read low 0.942 | locus YHR200W, strain rpn10, active compounds read low 1.01 | locus YIL066C, strain RNR3, active compounds read low 1.02 | locus YIL073C, strain SPO22, active compounds read low 1.05 | locus YIL125W, strain kgd1, active compounds read low 1.01 | locus YIR030C, strain dcg1, active compounds read low 1.02 | locus YJL092W, strain hpr5, active compounds read low 0.977 | locus YJL095W, strain BCK1 (second series), active compounds read low 0.976 | locus YJL095W, strain BCK1, active compounds read low 0.997 and 0.98 | locus YJL115W, strain asf1, active compounds read low 0.964 | locus YJL129C, strain trk1, active compounds read low 0.947 | locus YJL134W, strain LCB3, active compounds read low 1.01 | locus YJL154C, strain vps35, active compounds read low 0.967 | locus YJL164C, strain tpk1, active compounds read low 0.97 | locus YJL166W, strain qcr8, active compounds read low 0.968 | locus YJL168C, strain set2, active compounds read low 1.02 | locus YJL187C, strain SWE1 (second series), active compounds read low 1.02 | locus YJL187C, strain SWE1, active compounds read low 0.965 | locus YJR043C, strain POL32, active compounds read low 1.01 | locus YJR066W, strain TOR1, active compounds read low 0.935
